Most compounds without a hit are left out; they make up all but 4.8% or so of the library.
DAX1 inh-1: DAX1 (NR0B1) inhibitors, primary screen, cell-based, HEK293, Gal4-DAX1, luciferase luminescence. HEK293 Gal4-DAX1 luciferase reporter. inhibition, % at 6.75 µM. actives 0.99% (n = 340,000). AID 504766, 2011;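 active = inhibition above the mean over all tested compounds plus 3 SD, cut at about 4.2% in these data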;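 also: 0% = DAX1-transfected cells with DMSO and 100% = empty-vector control cells with DMSO; inhibition shows as a rise in luminescence from relieved DAX1 repression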
Target sequence (P51843 207-470 limits assumed): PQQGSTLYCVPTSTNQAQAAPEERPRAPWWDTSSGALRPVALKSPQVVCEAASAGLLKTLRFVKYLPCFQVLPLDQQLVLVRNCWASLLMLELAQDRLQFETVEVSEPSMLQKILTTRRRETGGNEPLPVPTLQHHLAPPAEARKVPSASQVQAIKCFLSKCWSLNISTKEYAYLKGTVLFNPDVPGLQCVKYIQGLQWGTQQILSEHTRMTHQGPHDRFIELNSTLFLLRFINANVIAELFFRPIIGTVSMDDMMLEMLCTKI
hgDAF12 agonist: H. glycines DAF-12 receptor agonists, primary screen, cell-based, luminescence, HEK293, GAL4 fusion, UAS-luciferase. Nuclear hormone receptor DAF-12 (Heterodera glycines), GAL4 fusion. HEK293 GAL4-hgDAF12 UAS-luciferase reporter, agonist luminescence; normalized to butyrate control. activation, % at 6.8 µM. actives 1.8% (n = 370,000). AID 687014, 2013;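 active = activation above a cutoff set at the mean of all screened compounds plus 3 SD, cut at about 10% in these data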;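 also: 0% = DMSO wells and 100% = sodium butyrate wells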
ssDAF-12 act: S. stercoralis DAF-12 nuclear receptor activators, primary screen, cell-based, luminescence, HEK293, GRIP1 co-expression, lit1-tk-luc | actives 1% (n = 370,000) | activation, % at 6.8 µM | HEK293 ssDAF-12/GRIP1 lit1-tk-luc reporter; % of 3 µM dafachronic acid response;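 active = activation above the mean over all tested compounds plus 3 SD, cut at about 0.9% in these data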;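 also: 0% = DMSO-only wells and 100% = 3 µM delta7-dafachronic acid wells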
DAX1 inh-2: DAX1 (NR0B1) inhibitors on StAR promoter, primary screen, cell-based, luminescence, SF-1 (NR5A1), full-length DAX-1 | HEK293T StAR-luciferase reporter, SF-1/DAX-1 repression relief | inhibition, % at 6.8 µM | actives 1.1% (n = 370,000) | AID 652010, 2013;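 active = inhibition above the mean over all tested compounds plus 3 SD, cut at about 3.6% in these data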;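 also: 0% = DAX-1 cells with DMSO and 100% = cells lacking DAX-1 with DMSO; higher inhibition means more luminescence from relief of DAX-1 repression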
SMARCA2 activ: SMARCA2 (BRM) function activators, primary screen, cell-based, luminescence, high throughput; actives 1% (n = 370,000); AID 652017, 2013; MG213 cells, MMTV-luciferase reporter, dexamethasone, overnight; activation, % at 9.1 µM; in the data active = activation above about 7.8%;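 also: 0% = vehicle wells and 100% = reference activator wells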
hcDAF12 agonist: H. contortus DAF-12 nuclear receptor activators, primary screen, cell-based, luminescence, HEK293, lit1-tk-luc reporter; actives 1.4% (n = 370,000); HEK293 hcDAF-12 lit1-tk-luc reporter; 0% DMSO, 100% Δ7-dafachronic acid; activation, % at 6.8 µM;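 active = activation above the mean of all tested compounds plus 3 SD, cut at about 5.5% in these data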;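 also: 100% = response to 3 µM Δ7-dafachronic acid high control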
LXRb hcDAF ctr: LXR agonists, Gal4 luciferase reporter, confirmation, counter-screen for hcDAF-12 agonist project, cell-based, luminescence, HEK293, H. contortus campaign; shares compounds with hcDAF12 agonist; HEK293 Gal4-LXR tk-luc reporter, 24 h; normalized: DMSO 0%, positive control 100%; activation, % at 6.8 µM; 3,400 tested, under 10 active; AID 743027, 2013;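 active = mean percent activation of the reporter above a cutoff set as the average over tested compounds plus their standard deviation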
hcDAF12 ag: H. contortus DAF-12 receptor agonists, confirmation, cell-based, luminescence, HEK293, lit1-tk-luc, triplicate | HEK293 hcDAF-12 lit1-tk-luc reporter; % of Δ7-dafachronic acid response | actives 61% (n = 3,400) | activation, % at 6.8 µM | AID 743032, 2013 | shares compounds with hcDAF12 agonist;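 active = mean activation across triplicate tests above the threshold derived from the earlier primary screen, cut at about 5.5% in these data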;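 also: 0% = DMSO only wells and 100% = 3 µM Δ7-dafachronic acid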
The depositor's hits bear a star; . = not tested or not shown.

SMILES	DAX1 inh-1	hgDAF12 agonist	ssDAF-12 act	DAX1 inh-2	SMARCA2 activ	hcDAF12 agonist	LXRb hcDAF ctr	hcDAF12 ag
O=C(Nc1ccccc1N1CCCCC1)c1cccs1	1.2	0.0	-0.5	-1.4	0.2	0.7	.	.
CC(=O)Nc1ccc(S(=O)(=O)N2CCCN(S(=O)(=O)c3ccc(NC(C)=O)cc3)CC2)cc1	1.2	-0.7	-1.4	-0.8	3.5	-2.2	.	.
N#C/C(=C\Nc1ccc2cn[nH]c2c1)c1nc(-c2ccc(Cl)cc2)cs1	1.9	2.4	-0.2	0.0	2.8	7.3*	-0.5	3.2
CCOC(=O)Cn1cc(/C=N/NC(=O)c2ccc(C#N)cc2F)c2ccccc21	-0.7	2.1	-1.0	-0.3	0.0	-0.3	.	.
CCOC(=O)CSc1ccc(S(=O)(=O)N2CCCC2)cc1[N+](=O)[O-]	0.9	-1.2	-2.2	-0.4	4.7	-1.2	.	.
Cc1cc2nn(-c3ccc(Cl)cc3)nc2cc1N	2.2	9.8	1.0*	2.4	7.4	9.7*	1.2	13.1*
CN=c1scc(-c2ccccc2F)n1/N=C/c1ccc(O)c(O)c1O	-2.3	6.0	0.6	3.1	-1.3	7.2*	1.3	16.3*
CCOC(=O)C1=NN(c2ccccc2)C2=NC(C)=C(C(=O)OC)C(c3ccc(C)cc3)N12 (stereo not given)	2.0	-0.2	-1.2	0.0	-0.4	8.3*	-0.4	-1.7
Cc1c(C(=O)Nc2nccs2)oc2ccc(Br)cc12	3.1	9.8	2.3*	4.1*	3.7	9.2*	2.2	13.3*
Cc1csc(SCC(=O)c2cc(C)n(Cc3cccs3)c2C)n1	-4.2	-9.3	-2.3	-3.0	-5.8	-2.5	.	.
CCOc1cc(S(=O)(=O)NCCc2ccc(OC)c(OC)c2)c(OCC)cc1-n1cnnn1	-1.1	-1.5	-1.6	-0.3	-4.6	-2.3	.	.
CCCOc1ccc(C(=O)NC(=S)Nc2nc3ccccc3s2)cc1	0.7	1.5	0.1	0.8	2.4	6.9*	0.0	7.6*
Cc1ccc(NC(=O)c2ccc(OC(=O)COc3cccc(Cl)c3)cc2)cc1	0.8	11.7*	0.1	3.9*	6.2	7.6*	1.0	4.4
COc1ccc(NC(=O)Nc2nnc(-c3ccco3)s2)cc1	2.6	11.7*	1.2*	1.8	7.1	8.3*	0.9	9.0*
COc1ccc(N2C(=O)CCC2(C(N)=O)c2ccccc2)cc1 (stereo not given)	-0.8	.	.	.	.	.	.	.
O=C(COC(=O)CNC(=O)c1cccc([N+](=O)[O-])c1)Nc1cccc(S(=O)(=O)N2CCCC2)c1	-1.0	2.3	-0.5	0.9	-3.0	1.4	.	.
O=C(NC(=S)Nc1cccc2cccnc12)c1cccs1	-1.2	0.3	-0.9	-0.5	-1.3	6.6*	-0.1	3.8
Cc1cc(=O)[nH]c(SCn2nnc3ccccc3c2=O)n1	3.2	-1.7	-1.8	0.3	1.5	0.4	.	.
COc1ccc(-c2nnc(N)s2)cc1	1.4	7.3	-1.1	0.0	5.5	0.7	.	.
Cc1ccoc1C(=O)Nc1ccc2ccccc2c1	-1.8	12.2*	0.4	1.4	-1.1	17.1*	2.0	14.3*
COc1ccc2nc(N/C(N)=N/C(=S)Nc3c(C)cccc3C)nc(C)c2c1	-0.4	1.2	-1.7	0.1	7.6	-2.7	.	.
c1ccc2oc(SCc3nc4ccccc4s3)nc2c1	4.4*	7.9	1.9*	1.6	6.0	10.1*	0.8	11.0*
O=C(Nc1ccccc1Cl)c1ccc(-c2ccccn2)s1	5.0*	10.6*	0.3	2.1	0.9	8.7*	0.6	3.4
COc1ccc(/C=N/N=C(\N)c2nonc2N)cc1OC	3.4	8.6	-1.2	1.8	6.3	0.5	.	.
C(=C\c1ccco1)/c1ccc2ccccc2n1	.	2.2	0.2	0.7	-0.6	7.3*	1.1	13.2*
SMILES	DAX1 inh-1	hgDAF12 agonist	ssDAF-12 act	DAX1 inh-2	SMARCA2 activ	hcDAF12 agonist	LXRb hcDAF ctr	hcDAF12 ag
CSc1nc(-c2ccc(C)cc2)nc(N)c1C#N	3.2	4.5	2.2*	0.6	-2.9	8.5*	0.6	7.8*
C=CCSc1nc(N)c(C(=O)Nc2ccccc2OC)cc1C(=O)Nc1ccccc1	-0.8	-0.2	-1.1	-0.2	-2.8	-1.2	.	.
Cc1ccc(C(=O)N2CCN(c3ccc(NC(=O)c4cccnc4Cl)cc3)CC2)cc1	-1.9	-0.7	-1.2	-0.6	-1.4	-3.2	.	.
O=C(NC1CCCC1)c1cc(-c2ccc(Cl)c(Cl)c2)on1	-0.1	4.2	-0.2	0.4	0.2	0.9	.	.
COc1ccc(-n2c(=O)c3ccccc3n(CC(=O)c3ccccc3)c2=O)cc1OC	-0.9	-1.3	-1.4	-0.1	-1.3	0.0	.	.
CC(=O)Nc1ccc2nc(NC(=O)c3ccc([N+](=O)[O-])o3)sc2c1	-2.5	1.4	-0.7	-1.3	-2.3	0.2	.	.
COc1cc(C2C(C(=O)c3ccc(C)o3)=C(O)C(=O)N2CCN2CCOCC2)ccc1OCCC(C)C (stereo not given)	0.3	0.2	-0.8	0.1	-1.0	-1.1	.	.
Cc1ccc(NC(=O)c2sc(N)nc2C)cc1	1.0	11.2*	0.3	0.5	4.3	6.9*	0.8	5.2
Cn1c(O)c(N=Nc2ccccc2[N+](=O)[O-])c2ccccc21	2.0	11.5*	2.6*	0.9	3.7	11.3*	0.5	9.0*
CCCCn1cnc2c(oc3nc4c(cc32)CCCC4)c1=O	0.4	10.8*	0.3	3.0	1.0	8.3*	1.0	3.5
Cc1c(O)ccc2c(CN(C)Cc3ccccc3)cc(=O)oc12	0.0	-0.5	-2.2	-0.9	-4.1	-2.0	.	.
CCN1CCCC1CNC(=O)c1cc2cc(F)ccc2[nH]1 (stereo not given)	3.3	4.1	1.2*	0.7	-0.8	11.2*	-0.1	5.9*
O=C(CCc1nnc(C2CCCCC2)o1)NCCCOc1cccnc1	-0.7	-2.3	-1.6	0.2	1.6	0.4	.	.

Screening data from PubChem.
